Results reported in PubChem BioAssay (Tox21).
Inconclusive results are not listed. Calls of active or inactive are those of the source. Unless noted, the call rests on the fitted dose curve; in most records, active means well fitted curve in the direction sought with a large enough effect in the repeat runs; inconclusive means weak or mixed curves; inactive means no such curve, though single readings can be large; an effect the other way counts as inactive or inconclusive.

What was measured:
[1] = qHTS assay to identify small molecule agonists of the NFkB signaling pathway (AID 1159509; active means well fitted curve in the direction sought with a large enough effect in the signal ratio in the repeat runs, not every such curve was filed as active; the % refers to the signal ratio; further: series mostly up to about 61 µM)
In short: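 Pathway activation was measured in ME-180 cells stably expressing beta-lactamase under NF-kB response element control. Substrate cleavage was read as the 460/530 nm emission shift after 5 hr compound incubation.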

[2] = qHTS assay to identify small molecule agonists of the NFkB signaling pathway - cell viability counter screen (AID 1159515; calls by dose curve; further: series mostly up to about 61 µM; nearly all actives have a fitted effect of over 55% in size)
In short: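 Plate 2,000 NFkB-bla ME-180 cells/well; incubate overnight. Add compounds, 5 hr at 37 C. Add FRET substrate, 1.5 hr RT. Add CellTiter-Glo, 30 min RT; read luminescence.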

[3] = qHTS assay to identify small molecule agonists of the endoplasmic reticulum stress response signaling pathway (AID 1159516; active means well fitted activation curve with a large enough effect in the signal ratio in the repeat runs, not every such curve was filed as active; the % refers to the signal ratio)
In short: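 Beta-lactamase expression from the ER stress response element in HeLa reporter cells is quantified with the LiveBLAzer B/G FRET substrate, read at 405 nm excitation after 2 hr at room temperature, following 5 hr compound treatment at 37 C.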

[4] = qHTS assay to identify small molecule antagonists of the retinoid-related orphan receptor gamma (ROR-gamma) signaling pathway - cell viability counter screen (AID 1159520); further: nearly all actives have a fitted effect of over 50% in size
In short: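 Tet-on ROR gamma CHO cells (1,000/well) were plated 4 hr, given compounds in DMSO for 2 hr at 37 C, then induced with 1 uM final doxycycline for 16 hr. Viability was read as ATP by CellTiter-Glo luminescence after 30 min.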

[5] = target: Nuclear receptor ROR-gamma (Homo sapiens) (UniProt P51449); test: qHTS assay to identify small molecule antagonists of the retinoid-related orphan receptor gamma (ROR-gamma) signaling pathway (AID 1159521;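 further: CHO cells with doxycycline inducible ROR-gamma driving an RORE luciferase reporter; top concentration of the series differs between compounds; nearly all actives have a fitted effect of over 50% in size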)
In short: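 RORγ antagonism is scored from reduced reporter luminescence in Tet-on CHO cells. Induction used 1 uM final doxycycline hyclate for 16 h at 37 C, following a 2 h compound exposure.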

[6] = qHTS assay to identify small molecule agonists of the AP-1 signaling pathway - cell viability counter screen (AID 1159525; calls by dose curve; further: nearly all actives have a fitted effect of over 55% in size)
In short: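 Each titration point was normalised to DMSO and tetra n-octyl ammonium bromide controls. The read was Cell Titer Glo luminescence after 30 min at RT, following 5 h compound exposure of ME-180 AP-1-bla cells at 37 °C.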

[7] = qHTS assay to identify small molecule agonists of the AP-1 signaling pathway (AID 1159526; calls by dose curve)
[8] = target: Retinoic acid receptor RXR-alpha (Homo sapiens) (UniProt P19793); test: qHTS assay to identify small molecule agonists of the RXR signaling pathway (AID 1159527; calls by dose curve; further: nearly all actives have a fitted effect of over 35% in size)
In short: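 qHTS of the Tox21 10K library in GeneBLAzer RXR-alpha HEK 293T cells carrying a beta-lactamase reporter […]; 16 hr treatment, 9-cis retinoic acid as agonist control, FRET read-out.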

[9] = qHTS assay to identify small molecule agonists of the RXR signaling pathway - cell viability counter screen (AID 1159529); further: series mostly up to about 77 µM; nearly all actives have a fitted effect of over 50% in size
In short: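 Cell viability is measured by CellTiter-Glo luminescence, 30 min at room temperature, in wells already read for beta-lactamase. Engineered HEK 293T cells (RXR-alpha-UAS-bla) are dosed 16 hr at 37 C. Tetraoctyl ammonium bromide serves as positive control.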

[10] = qHTS assay to identify small molecule antagonists of the retinoid acid receptor (RAR) signaling pathway - cell viability counter screen (AID 1159551); further: nearly all actives have a fitted effect of over 35% in size
In short: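 Viability of C3RL4 cells is quantified from ATP by luminescence after 6 h treatment at 37 C with compounds and 1 uM retinol.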

[11] = qHTS assay to identify small molecule antagonists of the retinoic acid receptor (RAR) signaling pathway (AID 1159552; further: nearly all actives have a fitted effect of over 50% in size)
In short: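 Quantitative HTS in C3RL4 RARE-luciferase reporter cells. Compounds were added with 1 uM (final) retinol; luminescence was read after 6 hr.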

[12] = qHTS assay to identify small molecule agonists of the retinoic acid receptor (RAR) signaling pathway (AID 1159553)
In short: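 Compounds dissolved in DMSO were pinned onto C3RL4 cells seeded the previous day, and plates were held 6 hr at 37 C. RARE-driven luciferase output was then read by luminescence.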

[13] = qHTS assay to identify small molecule agonists of the vitamin D receptor (VDR) signaling pathway - cell viability counter screen (AID 743224)
In short: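 In parallel with the bla FRET readout, cytotoxicity toward VDR-bla cells after 16 h compound exposure was assessed by CellTiter-Glo, with luminescence recorded after a 30 min room-temperature incubation.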

[14] = qHTS assay to identify small molecule antagonists of the vitamin D receptor (VDR) signaling pathway - cell viability counter screen (AID 743225); further: nearly all actives have a fitted effect of over 50% in size
In short: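 Cells (VDR-UAS-bla HEK 293T) are plated, rested 4 h at 37C, dosed with compound and 3 nM final 1-alpha,25-dihydroxy vitamin D3, and incubated 16 h. Viability is taken from CellTiter-Glo luminescence in the reporter wells.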

[15] = qHTS assay to identify small molecule agonists of the endoplasmic reticulum stress response signaling pathway - cell viability counter screen (AID 1159517; calls by dose curve)
In short: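 Cpd-treated ESRE-bla HeLa (5 hr, 37 C) → LiveBLAzer 2 hr RT → CellTiter-Glo 30 min RT → luminescence.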

[16] = qHTS assay to identify small molecule antagonists of the estrogen related receptor (ERR) signaling pathway - cell viability counter screen (AID 1224818);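 further: series mostly up to about 46 µM; viability measured after 17.5 h of compound exposure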
In short: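 Cytotoxicity check run alongside the ERR antagonist screen: cells exposed to test compounds 17.5 h at 37 C, viability taken as CellTiter-Fluor fluorescence intensity.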

[17] = qHTS assay to identify small molecule antagonists of the estrogen related receptor signaling pathway with the pleiotropic PPARgamma coactivator (PGC) cell viability counter screen (AID 1224822;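 further: series mostly up to about 46 µM; viability read after 17.5 h compound exposure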)
In short: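 Viable cell signal (CellTiter-Fluor, 30 min, 37 C/5% CO2) was measured in PGC/ERR cells after a 17.5 h compound incubation.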

[18] = qHTS assay to identify small molecule antagonists of the estrogen related receptor (ERR) signaling pathway (AID 1224819)
In short: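 ERR reporter cells were plated at 2,000 cells/well and left 6 h at 37 C/5% CO2 before pin-tool transfer of compounds in DMSO. After 18 h at 37 C, One-Glo was added and luminescence was read 30 min later at room temperature.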

[19] = qHTS assay to identify small molecule agonists of the estrogen related receptor (ERR) signaling pathway (AID 1224820)
In short: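 An ERR cell line provided by NTP was seeded at 2,000 cells per well and allowed to settle for 6 h before compounds in DMSO were added. After 18 h at 37 C, luciferase activity was measured by One-Glo luminescence.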

[20] = tested on: estrogen-related receptor alpha (ERRalpha) with PGC-1alpha coactivator, human; test: qHTS assay to identify small molecule antagonists of the estrogen related receptor signaling pathway with the pleiotropic PPARgamma coactivator (PGC) (AID 1224821; calls by dose curve)
In short: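 A PGC/ERR cell line supplied by NTP is seeded, allowed 6 h at 37 C, and treated with test compounds in DMSO for 18 h. Signal is then measured as luciferase luminescence using One-Glo.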

Measured: Potency

Retinoic acid receptor RXR-alpha (Homo sapiens), sequence (P19793 whole entry, looked up): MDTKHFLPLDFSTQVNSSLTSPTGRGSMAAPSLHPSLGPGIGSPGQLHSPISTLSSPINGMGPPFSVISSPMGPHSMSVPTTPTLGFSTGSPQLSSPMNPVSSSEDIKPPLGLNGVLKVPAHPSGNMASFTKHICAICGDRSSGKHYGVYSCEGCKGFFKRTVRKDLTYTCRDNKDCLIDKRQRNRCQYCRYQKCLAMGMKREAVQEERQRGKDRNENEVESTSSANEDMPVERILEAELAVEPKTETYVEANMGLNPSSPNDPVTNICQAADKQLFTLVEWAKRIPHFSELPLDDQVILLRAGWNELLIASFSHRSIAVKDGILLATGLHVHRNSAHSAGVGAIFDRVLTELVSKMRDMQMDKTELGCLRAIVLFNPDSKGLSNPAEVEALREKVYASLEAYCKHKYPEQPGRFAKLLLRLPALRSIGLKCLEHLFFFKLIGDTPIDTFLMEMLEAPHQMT

CN1CCN(c2cc3c(cc2F)c(=O)c(C(=O)O)cn3-c2ccc(F)cc2)CC1
inactive: [1] | [2] | [3] | [4] | [5] | [6] | [7] | [8] | [9] | [10] | [11] | [12]

CC[N+](C)(C)c1cccc(O)c1
inactive: [13] | [14] | [1] | [2] | [3] | [15] | [5] | [6] | [7] | [8] | [9] | [10] | [11] | [12] | [16] | [17]

C=C1CC[C@H]2C[C@@H]1C2(C)C
inactive: [13] | [14] | [1] | [2] | [3] | [15] | [5] | [6] | [7] | [8] | [9] | [10] | [11] | [12]

CC(C)(c1ccc(O)cc1)c1ccc(O)cc1
inactive: [13] | [14] | [1] | [2] | [3] | [15] | [4] | [6] | [7] | [9] | [10] | [11] | [12] | [16] | [18] | [19] | [20] | [17]

O=c1[nH]c(=O)n([C@H]2C[C@H](O)[C@@H](CO)O2)cc1I
inactive: [14] | [1] | [2] | [3] | [15] | [5] | [6] | [7] | [8] | [9] | [10] | [11] | [12]

CCOC(=O)c1cccc(N)c1
inactive: [14] | [1] | [2] | [3] | [15] | [5] | [6] | [7] | [8] | [9] | [10] | [11] | [12]
